About 83,000 compounds went through this panel and 20% of them were active in at least one assay; those are over-represented in the sample as a whole.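 96-well plates, one dose, 48 hours. Percent growth reported; active if below 10.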 Active and inactive are the calls of the source.
Assays:
Assay in all cases: NCI-60 one-dose screen, 48 h (100 = growth as untreated, 0 = no growth, -100 = all killed)
NCI-H226 lung = details: 10 µM
HOP-62 NSCLC = details: 10 µM
NCI-H460 lung = details: 10 µM
A549/ATCC NSCLC = details: 10 µM
COLO 205 colon = details: 10 µM
DU-145 prostate = details: 10 µM
K-562 leukemia = details: 10 µM
SF-539 CNS = details: 10 µM
HCT-15 colon = details: 10 µM
HT29 colon = details: 10 µM
SNB-75 CNS = details: 10 µM
SNB-19 CNS = details: 10 µM
U251 CNS = details: 10 µM
PC-3 prostate = details: 10 µM
LOX IMVI melanoma = details: 10 µM
MOLT-4 leukemia = details: 10 µM
SR leukemia = details: 10 µM
RPMI-8226 leukemia = details: 10 µM
SK-OV-3 ovarian = details: 10 µM
MDA-MB-468 breast = details: 10 µM unless noted

Measured: growth

CCOc1ccc(/C=N/NC(=O)Cn2nc(Cc3ccc(OC)cc3)c3onc(C)c3c2=O)cc1
inactive: COLO 205 colon 50.4% | DU-145 prostate 14.4% | K-562 leukemia 44.7% | HCT-15 colon 49.9% | HT29 colon 16.6% | SNB-19 CNS 29% | PC-3 prostate 18.3% | MOLT-4 leukemia 58.3% | SR leukemia 29.8% | RPMI-8226 leukemia 67.9% | MDA-MB-468 breast 40.4%
active: NCI-H226 lung 6.7% | HOP-62 NSCLC 7.48% | NCI-H460 lung -7.59% | A549/ATCC NSCLC 0.727% | SF-539 CNS -32.6% | SNB-75 CNS -39.9% | U251 CNS 4.53% | LOX IMVI melanoma 4.69% | SK-OV-3 ovarian -26.6%

Fc1ccc(/C=C/c2nc3ccccc3n3c(-c4ccc(Cl)cc4)nnc23)cc1
active: LOX IMVI melanoma -89.2% | MOLT-4 leukemia 2.97% | SR leukemia -3.04% | MDA-MB-468 breast -2.32%
inactive: NCI-H226 lung 77.4% | HOP-62 NSCLC 107% | NCI-H460 lung 59.6% | A549/ATCC NSCLC 82% | COLO 205 colon 67.8% | DU-145 prostate 68% | K-562 leukemia 10% | SF-539 CNS 85.5% | HCT-15 colon 24% | HT29 colon 59.5% | SNB-75 CNS 86.8% | SNB-19 CNS 86.2% | U251 CNS 73% | PC-3 prostate 72.5% | RPMI-8226 leukemia 53.5% | SK-OV-3 ovarian 104%

C#CCOc1cc(N(CC)CC)ccc1C(C(=O)NC(C)(C)C)N(C(=O)C1CCc2cc(F)ccc2O1)c1ccc(F)cc1F (stereo not given)
active: LOX IMVI melanoma -5.11% | MOLT-4 leukemia 6.84%
inactive: NCI-H226 lung 42.9% | HOP-62 NSCLC 51.6% | NCI-H460 lung 26.4% | A549/ATCC NSCLC 37.5% | COLO 205 colon 25.8% | DU-145 prostate 50.1% | K-562 leukemia 18.3% | SF-539 CNS 55.9% | HCT-15 colon 34.9% | HT29 colon 58.3% | SNB-75 CNS 64.4% | SNB-19 CNS 39.8% | U251 CNS 27.1% | PC-3 prostate 15% | SR leukemia 26.6% | RPMI-8226 leukemia 25.6% | SK-OV-3 ovarian 46.8% | MDA-MB-468 breast 20.9%

C#C[C@]1(O)CC[C@H]2[C@@H]3CC=C4c5sc(Nc6ccc(C(F)(F)F)cn6)nc5CC[C@]4(C)[C@H]3CC[C@@]21C
inactive: NCI-H226 lung 16.2% | HOP-62 NSCLC 10.9% | SNB-75 CNS 28.5%
active: NCI-H460 lung -35.8% | A549/ATCC NSCLC 7.15% | COLO 205 colon -87% | DU-145 prostate 8.36% | K-562 leukemia 7.48% | SF-539 CNS -45.3% | HCT-15 colon -34.8% | HT29 colon -31.8% | SNB-19 CNS 8.33% | U251 CNS -82.9% | PC-3 prostate 1.89% | LOX IMVI melanoma -98.5% | MOLT-4 leukemia -8.2% | SR leukemia 1.07% | RPMI-8226 leukemia -6.6% | SK-OV-3 ovarian -4.49% | MDA-MB-468 breast 4.25%

COc1ccc(Cc2nn(CC(=O)N/N=C/c3ccc([N+](=O)[O-])cc3)c(=O)c3c(C)noc23)cc1
inactive: NCI-H226 lung 70.6% | HOP-62 NSCLC 39.6% | NCI-H460 lung 16.6% | A549/ATCC NSCLC 22.5% | COLO 205 colon 82.9% | DU-145 prostate 88.4% | K-562 leukemia 88.4% | SF-539 CNS 34% | HCT-15 colon 83.7% | HT29 colon 96.2% | SNB-75 CNS 99.8% | SNB-19 CNS 59.6% | U251 CNS 24.4% | PC-3 prostate 69.8% | LOX IMVI melanoma 26.4% | MOLT-4 leukemia 90.2% | SR leukemia 93.2% | RPMI-8226 leukemia 81.5% | SK-OV-3 ovarian 103% | MDA-MB-468 breast 53.1%

COc1cc2oc(-c3cccc(C(=O)Nc4ccc(Cl)cc4)c3)cc(=O)c2c(OCCNC(=O)[C@@H](N)CO)c1OC
inactive: NCI-H226 lung 95.1% | HOP-62 NSCLC 87.6% | NCI-H460 lung 40.2% | A549/ATCC NSCLC 102% | COLO 205 colon 40.9% | DU-145 prostate 77% | SF-539 CNS 23.9% | HCT-15 colon 83% | HT29 colon 37.3% | SNB-75 CNS 121% | SNB-19 CNS 25% | PC-3 prostate 48.3% | SK-OV-3 ovarian 115%
active: K-562 leukemia -53.3% | U251 CNS -82.6% | LOX IMVI melanoma -79.1% | MOLT-4 leukemia -40.4% | SR leukemia -38.1% | RPMI-8226 leukemia -23.4% | MDA-MB-468 breast -85.6%

COc1ccc(OC)c(-n2cc(C#N)c(N)c2C(=O)c2ccc(Cl)cc2Cl)c1
active: HT29 colon 4.43% | SNB-75 CNS -7.62%
inactive: NCI-H226 lung 51.3% | HOP-62 NSCLC 49.3% | NCI-H460 lung 32.9% | A549/ATCC NSCLC 51.9% | COLO 205 colon 32.6% | DU-145 prostate 65.6% | K-562 leukemia 14.1% | SF-539 CNS 25.6% | HCT-15 colon 21.6% | SNB-19 CNS 45.5% | U251 CNS 24.6% | PC-3 prostate 37.8% | LOX IMVI melanoma 48.2% | MOLT-4 leukemia 29.8% | SR leukemia 13.7% | RPMI-8226 leukemia 39% | SK-OV-3 ovarian 49.7% | MDA-MB-468 breast 19.8%

COc1ccc(C2c3sc4ccc(C)cc4c3Oc3nc(N)nc(N)c32)cc1 (stereo not given)
inactive: NCI-H226 lung 78.5% | HOP-62 NSCLC 79.4% | NCI-H460 lung 88.8% | A549/ATCC NSCLC 92.2% | COLO 205 colon 93.7% | DU-145 prostate 102% | K-562 leukemia 50.9% | SF-539 CNS 69.6% | HCT-15 colon 59.9% | HT29 colon 99.1% | SNB-75 CNS 70.9% | SNB-19 CNS 84.5% | U251 CNS 83.1% | PC-3 prostate 79.8% | LOX IMVI melanoma 80.8% | MOLT-4 leukemia 89.9% | SR leukemia 51.2% | RPMI-8226 leukemia 83.6% | SK-OV-3 ovarian 89.3% | MDA-MB-468 breast 79.8%

CCn1c(SCC(=O)Nc2ccc(-c3nc4ccccc4[nH]3)cc2)nc2ccccc2c1=O
active: NCI-H226 lung -65.5% | HOP-62 NSCLC -80.4% | NCI-H460 lung -56.2% | A549/ATCC NSCLC -71.2% | COLO 205 colon -72.7% | DU-145 prostate -50.3% | K-562 leukemia -11.3% | SF-539 CNS -87.3% | HCT-15 colon -50% | HT29 colon -64.9% | SNB-75 CNS -94.2% | SNB-19 CNS -63.5% | U251 CNS -74.9% | PC-3 prostate -80.6% | LOX IMVI melanoma -63% | MOLT-4 leukemia 3.3% | SR leukemia -15.2% | RPMI-8226 leukemia -11.4% | SK-OV-3 ovarian -70.5% | MDA-MB-468 breast -81%

COC(=O)CNC(=O)COc1c(OC)c(OC)cc2oc(-c3cccc(C(=O)Nc4ccc(Cl)cc4)c3)cc(=O)c12
inactive: NCI-H460 lung 12.6% | A549/ATCC NSCLC 75.4% | COLO 205 colon 31% | DU-145 prostate 33.6% | K-562 leukemia 50% | SF-539 CNS 16% | HCT-15 colon 67.7% | HT29 colon 58.4% | SNB-75 CNS 85.1% | SNB-19 CNS 25.9% | U251 CNS 11.7% | PC-3 prostate 34.7% | MOLT-4 leukemia 88.6% | SR leukemia 61.2% | RPMI-8226 leukemia 53.7% | SK-OV-3 ovarian 82.2% | MDA-MB-468 breast 94.6%
active: NCI-H226 lung -51.4% | HOP-62 NSCLC -34.4% | LOX IMVI melanoma -33.2%

Cc1ccc(S(=O)(=O)N2CCN(S(=O)(=O)c3oc(-c4ccccc4)nc3C#N)CC2)cc1
active: LOX IMVI melanoma 8.41%
inactive: NCI-H226 lung 69.2% | HOP-62 NSCLC 100% | NCI-H460 lung 76.2% | A549/ATCC NSCLC 74.7% | COLO 205 colon 92.3% | DU-145 prostate 85.6% | K-562 leukemia 66.1% | SF-539 CNS 101% | HCT-15 colon 82.5% | HT29 colon 80.2% | SNB-75 CNS 92.6% | SNB-19 CNS 78.6% | U251 CNS 84.4% | PC-3 prostate 75% | MOLT-4 leukemia 56.8% | SR leukemia 31.4% | RPMI-8226 leukemia 74.7% | SK-OV-3 ovarian 87.9% | MDA-MB-468 breast 66.2%

O=C(Nc1ccc(OCc2ccc(Cl)cc2)cc1)Nc1ccc(Cl)c(C(F)(F)F)c1
inactive: HOP-62 NSCLC 19.5% | A549/ATCC NSCLC 16.2% | DU-145 prostate 26.6% | SNB-75 CNS 28% | SNB-19 CNS 11%
active: NCI-H226 lung 6.46% | NCI-H460 lung 7.92% | COLO 205 colon -80.6% | K-562 leukemia 7.62% | SF-539 CNS 7.92% | HCT-15 colon 9.07% | HT29 colon 8.31% | U251 CNS 6.47% | PC-3 prostate -7.44% | LOX IMVI melanoma -72.5% | MOLT-4 leukemia 9.92% | SR leukemia 2.46% | RPMI-8226 leukemia -9.46% | SK-OV-3 ovarian -18.9% | MDA-MB-468 breast -15.2%

C#C[C@]1(O)CC[C@H]2[C@@H]3CC=C4c5sc(Nc6cc(C)cc(C)n6)nc5CC[C@]4(C)[C@H]3CC[C@@]21C
active: HOP-62 NSCLC 6.05% | NCI-H460 lung -34.3% | A549/ATCC NSCLC 9.23% | COLO 205 colon -95.5% | K-562 leukemia 4.71% | SF-539 CNS -66% | HCT-15 colon -69.5% | HT29 colon -74.2% | SNB-19 CNS -39.1% | U251 CNS -58.9% | PC-3 prostate -4.36% | LOX IMVI melanoma -96% | MOLT-4 leukemia 1.29% | SR leukemia 3.1% | RPMI-8226 leukemia -16% | SK-OV-3 ovarian -62.4% | MDA-MB-468 breast -39.3%
inactive: NCI-H226 lung 13.8% | DU-145 prostate 12.9% | SNB-75 CNS 33.9%

Cc1cc(N=C2NC(=O)/C(=C/c3cc(C(C)(C)C)c(O)c(C(C)(C)C)c3)S2)n[nH]1
active: HOP-62 NSCLC 8.56% | NCI-H460 lung 0.397% | A549/ATCC NSCLC 9.9% | COLO 205 colon -9.38% | HCT-15 colon 6.98% | HT29 colon 9.22% | SNB-75 CNS 1.49% | U251 CNS 6.8% | LOX IMVI melanoma 1.11% | RPMI-8226 leukemia 1.11% | SK-OV-3 ovarian -27.9% | MDA-MB-468 breast -0.214%
inactive: NCI-H226 lung 10.3% | DU-145 prostate 27.2% | K-562 leukemia 18.3% | SF-539 CNS 18.9% | SNB-19 CNS 21.1% | PC-3 prostate 10.7% | MOLT-4 leukemia 11% | SR leukemia 12.2%

Cn1cc(/C=C(/SS/C(=C/c2cn(C)c3cccc(C(=O)O)c23)C(=O)O)C(=O)O)c2c(C(=O)O)cccc21
inactive: NCI-H226 lung 97.7% | HOP-62 NSCLC 103% | NCI-H460 lung 110% | A549/ATCC NSCLC 99.6% | COLO 205 colon 112% | DU-145 prostate 104% | K-562 leukemia 87.4% | SF-539 CNS 98.5% | HCT-15 colon 99.4% | HT29 colon 107% | SNB-75 CNS 88.8% | SNB-19 CNS 102% | U251 CNS 99.6% | PC-3 prostate 97.2% | LOX IMVI melanoma 48.9% | MOLT-4 leukemia 111% | SR leukemia 98.7% | RPMI-8226 leukemia 105% | SK-OV-3 ovarian 114% | MDA-MB-468 breast 103%

From PubChem BioAssay (NCI)
